Data as given in PubChem BioAssay (NCI).
Several values for one entry are separate records, joined by “and”; a condition that tells them apart may be missing. Equal entries are not always repeated. The panel holds about 83,000 compounds, 20% with a hit somewhere; the sample as a whole holds those more often.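 Plates (96-well) were seeded with cells, treated with compound at one concentration, and incubated for 48 hours before percent growth was determined.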 A number with no mark means an inactive call. Activity calls are given as the source filed them. The calls were made as follows: active = growth percent below 10; inactive = the rest.

Key:
Assay in all cases: NCI-60 one-dose screen, 48 h (100 = growth as untreated, 0 = no growth, -100 = all killed)
Settings in all cases: 10 µM unless noted
DU-145 prostate = tested on: DU-145 prostate
K-562 leukemia = tested on: K-562 leukemia
MALME-3M melanoma = tested on: MALME-3M melanoma
MDA-MB-231 breast = tested on: MDA-MB-231 breast
RXF 393 renal = tested on: RXF 393 renal
SF-268 CNS = tested on: SF-268 CNS
SF-295 CNS = tested on: SF-295 CNS
SF-539 CNS = tested on: SF-539 CNS
UACC-257 melanoma = tested on: UACC-257 melanoma
M14 melanoma = tested on: M14 melanoma

Row | Structure (SMILES) | growth (DU-145 prostate) | growth (K-562 leukemia) | growth (MALME-3M melanoma) | growth (MDA-MB-231 breast) | growth (RXF 393 renal) | growth (SF-268 CNS) | growth (SF-295 CNS) | growth (SF-539 CNS) | growth (UACC-257 melanoma) | growth (M14 melanoma)
1 | C[N+](C)=c1ccc2nc3c(cc(NCCCNc4cc5oc6cc(=[N+](C)C)ccc-6nc5c5ccccc45)c4ccccc43)oc-2c1 | -100% (active) | -0.99% (active) | 35.6% | -36.2% (active) | 58.2% | 55% | 45% | -9.59% (active) | 65.1% | 28.9%
2 | CC(=Nc1ccc(N(C)C)cc1)c1ccccc1 | 46.9% | 22.5% | 85.5% | 66.5% | 72.8% | 82.3% | 44.4% | 56.7% | 59.4% | 66.1%
3 | c1ccc2c(c1)Nc1cc3ccccc3cc1N2 | 60.9% | 20.9% | 28.4% | 33.1% | 63.3% | 66.2% | 46.2% | 39.1% | 37.4% | 23.9%
4 | N#CSCC(=O)c1ccc(Cl)cc1 | 30.2% | 44.4% | 54.8% | 34.4% | 25.6% | 34.6% | 49.4% | 22.2% | 82.3% | 2.91% (active)
5 | C=C(Cl)C(=NC(C)(C)C)Nc1ccccc1C | 87.1% | 19.8% | 83.9% | 91.3% | 103% | 101% | 99.3% | 99.3% | 100% | 85.1%
6 | O=C1c2cccnc2-c2nccc3c2c1nc1cc(Br)ccc13 | -88.9% (active) and -99.9% (active) | -87.4% (active) and -25.6% (active) | 8.18% (active) | -9.52% (active) and -58% (active) | -51.7% (active) and -90.9% (active) | -1.91% (active) and -63.6% (active) | 0% (active) and -84.3% (active) | -87.2% (active) and -90.5% (active) | -78.4% (active) and -83.7% (active) | -77.1% (active)
7 | OC(CNc1ccnc2cc(Cl)ccc12)CNc1ccnc2cc(Cl)ccc12 | 57.4% | 2.44% (active) | -77.9% (active) | -56.5% (active) | 97.4% | 82.2% | 71.6% | -79.8% (active) | 93.5% | 20.1%
8 | COC(=O)c1nc(=S)[nH]c(C(=O)OC)c1C(=O)c1ccccn1 | 39.5% | 17.7% | 30.7% | 33.6% | 43.2% | 34.3% | -1.15% (active) | 15.6% | 75.7% | 17.9%
9 | CCC(=O)Sc1ccccc1C(=O)Nc1ccc(Cl)cc1 | 74.3% | 19.4% | 6.61% (active) | 67.2% | 88.2% | 56.4% | 35.5% | 49.7% | 94.7% | 42.4%
10 | Oc1c(Cl)cc(Cl)c2cccnc12 | 85.5% and 71.2% | 24.4% and 29% | 74.1% and 91.3% | 95.1% and 48.3% | 67.1% | 66.4% and 54% | 30.3% and 12.3% | 68.7% and 34.3% | 82.4% | 63.7% and 53%
11 | CCN1/C(=C\c2cc[n+](CC)c3ccccc23)C=Cc2ccccc21 | 22.9% | 16.4% | 1.55% (active) | 3.42% (active) | 16.4% | 26.3% | 0.16% (active) | 7.56% (active) | -1.1% (active) | 10.5%
12 | O=C(Nc1ccc(F)cc1)ON=C1CCCCC1 | 106% [100 µM] | 79.6% [100 µM] | 108% [100 µM] | 101% [100 µM] | 102% [100 µM] | 96.3% [100 µM] | 100% [100 µM] | 93.5% [100 µM] | 98.8% [100 µM] | 111% [100 µM]
13 | C=CCOc1ccc(N=NC(C#N)C#N)cc1 | 77.8% | 38.2% | 3.69% (active) | 69.7% | 51.1% | 102% | 92.7% | 87% | 42.1% | 66.4%
14 | CC(=O)Nc1cccc2cc(O)ccc12 | 118% and 110% and 111% | 108% and 113% and 99.7% | 101% and 127% and 98.3% | 102% and 95.1% and 95.8% | 123% and 98% and 105% | 111% and 94.6% and 99.6% | 84.7% and 130% and 99% | 96.4% and 96.8% and 98.5% | 123% and 103% and 90.3% | 91.7% and 98.2%
15 | O=C1OCc2cccc3cccc1c23 | 107% | 103% | 107% | 111% | 102% | 103% | 102% | 98.4% | 94.3% | 103%
16 | NC(=S)N/N=C/c1ccc(Cl)s1 | 106% | 99.5% | 104% | 110% | 99.9% | 102% | 103% | 100% | 104% | 105%
17 | CC1(C)CC([P+](c2ccccc2)(c2ccccc2)c2ccccc2)=NN1 | 49.6% | 9.92% (active) | 21.2% | 65.4% | 59.6% | 41.1% | 53.2% | 51% | 2.89% (active) | 71.9%
18 | C1=C(c2ccccc2)C(c2ccc(OCCN3CCCCC3)cc2)Oc2ccccc21 (stereo not given) | 77.1% | 10.8% | 2.37% (active) | 48.4% | 20.4% | 62.2% | 52.7% | 71.8% | -40.6% (active) | -58% (active)
19 | Oc1ccc(/C=N/NC(=S)Nc2ccccc2)nc1 | 12.3% | 14.1% | 14.4% | 49.3% | 3.06% (active) | 18.7% | 25.3% | 1.01% (active) | 4.98% (active) | -34.8% (active)
20 | O=C(Nc1ccccc1)Oc1c(Cl)c(Cl)c(Cl)c(Cl)c1Cl | 110% and 101% | 101% and 93.9% | 89% and 104% | 88.2% and 94.2% | 113% and 110% | 94.2% and 98.8% | 97.4% and 91.8% | 99.7% and 90.6% | 109% and 103% | 101% and 95.3%
21 | CC1=CC(O)C2CC1C2(C)C (stereo not given) | 108% and 122% | 96.6% and 93.4% | 97.6% and 107% | 99.1% and 110% | 115% and 104% | 104% and 113% | 103% | 99.8% and 110% | 95.9% and 110% | 97.3% and 109%
